Experimental data published in PubChem BioAssay AID2717 (Broad Institute, 2010).
In all, about 300,000 compounds went through this assay and about 3,200 (1.1%) were called active. Cut-off read from the data, not from the text of the source: active = inhibition above about 75%; inconclusive = no clear call, values can overlap the other calls; inactive = below that; tested in HMLE shEcad cells. Shown is part of a subset that was picked to be rich in actives.

Test: cancer stem cell viability inhibitors, primary screen, luminescence (AID 2717)
Settings: cancer stem cell-like cells viability, at 7.5 µM, hits give high values

| SMILES | inhibition |
| --- | --- |
| Cn1nc(C(F)(F)F)c(C(=O)Nc2cccc(C(F)(F)F)c2)c1SCc1ccc(Cl)cc1 | 105% (active) |
| Cc1ccc(C(=O)O)cc1NC(=O)c1ccc(Cn2nc(C)c(Cl)c2C)o1 | -28.7% (inactive) |
| C=CCC[C@H](Cc1ccc(F)cc1)C(=O)OC[C@@H](Cc1c[nH]c2ccccc12)NC(=O)[C@H](CC=C)CC(=O)N[C@H](CO)Cc1ccccc1 | 24.2% (inactive) |
| Cc1ccccc1SCC(=O)OCC(=O)N1CC(=O)Nc2ccccc21 | -8.14% (inactive) |
| Cc1ccc(N2C(=O)N3[C@@H]4c5ccccc5OC[C@@H]4[C@@H](c4ccccc4)[C@@]3(C)C2=O)cc1 | -10% (inactive) |
| CCN(C(=O)CSc1cccc[n+]1[O-])c1ccccc1 | 7% (inactive) |
| COc1cc(NC(=O)COC(=O)c2ccc([N+](=O)[O-])s2)cc(OC)c1OC | -12.6% (inactive) |
| O=C(COC(=O)c1c2c(nc3ccccc13)/C(=C\c1cccs1)CCC2)Nc1ccccc1Cl | 73.5% (inactive) |
| O=C(Cn1cnc2ccccc2c1=O)NNC(=O)c1ccccc1F | -14% (inactive) |
| COc1ccc(C#Cc2c(-c3ccc(OC)cc3)oc3ccc(-c4ccc5c(c4)OCO5)cc23)cc1 | -6.59% (inactive) |
| O=C(Cn1cnc2c(OCc3ccccc3)ncnc21)NCCCn1ccnc1 | -10.9% (inactive) |
| Cc1cc(OCCN2CCCC2)ccc1C(C)C | 1.11% (inactive) |
| Cc1c(Cl)c([N+](=O)[O-])nn1CCCC(=O)Nc1cc(Cl)ccc1Cl | -11.4% (inactive) |
| Cc1ccc(C(=O)Nc2nc3ccc(Cl)cc3s2)o1 | 18.8% (inactive) |
| CC(C)(C)c1ccc(C(=O)NCCn2c(N)c(C#N)c3nc4ccccc4nc32)cc1 | 35.6% (inactive) |
| Cc1ccc(N2C(=O)C3C4C=CC(CC4)C3C2=O)cc1Br (stereo not drawn) | 84.8% (active) |
| Cc1cc(-c2n[nH]c(=S)n2/N=C/C(Br)=C/c2ccccc2)n[nH]1 | 82.9% (active) |
| Cc1cc(C)nc(S/C=C/C(=O)c2ccccc2)n1 | 49.1% (inactive) |
| CCOC(=O)/C(=C\c1ccc([N+](=O)[O-])cc1)C(=O)c1cc(C(C)=O)c(Nc2ccccc2)s1 | 88.4% (active) |
| CN(CC(=O)NCCc1ccc(S(N)(=O)=O)cc1)CC(=O)Nc1ccc(Cl)cc1 | -12.5% (inactive) |

| SMILES | inhibition |
| --- | --- |
| O=c1c(-c2cccc(Cl)c2)c[nH]n1-c1ccccc1 | 6.17% (inactive) |
| CCCCn1c(-c2cccc(C)c2)nc2cc3[nH]c(=O)c(C(C)C)nc3cc21 | 75.5% (active) |
| COc1ccc(S(=O)(=O)N2CCN(C(C)C(=O)Nc3ccc(C(C)C)cc3)CC2)cc1 (stereo not drawn) | -10.6% (inactive) |
| S=c1[nH]nc(-c2cccnc2)n1/N=C/C(Cl)=C\c1ccccc1 | 8.61% (inactive) |
| Cc1ccnc(SCC(=O)Nc2cccc(S(=O)(=O)N3CCOCC3)c2)n1 | -13% (inactive) |
| Cc1ccc(S(=O)(=O)N2CCN(C(=O)CN3C(=O)NC(C)(c4ccc(Cl)cc4)C3=O)CC2)c(C)c1 (stereo not drawn) | 3.13% (inactive) |
| CCN(CC)c1ccc(/C=N/NC(=O)c2cnccn2)c(O)c1 | 102% (active) |
| CC1CCCCN1CCCNc1ccc(C(CC(N)=O)NC(=O)c2ccccc2)cc1[N+](=O)[O-] (stereo not drawn) | 6.07% (inactive) |
| CC(C)N(C(=O)c1ccc(-c2ccccc2F)cc1)C(C)C | -3.5% (inactive) |
| CN1CCN(c2ccc(S(=O)(=O)Nc3ccccc3)cc2[N+](=O)[O-])CC1 | 49.9% (inactive) |
| Cc1ccc(C)c(NC(=S)NNC(=O)c2csc(C)c2)c1 | 3.04% (inactive) |
| O=C(OCC(=O)N1CCCCCC1)c1ccc(Cl)nc1 | 15.6% (inactive) |
| Clc1cccc(N=C2NN=C(c3ccc4c(c3)OCCO4)CS2)c1 | 17.2% (inactive) |
| COc1ccc(NC(=O)c2cc3nc(-c4ccccc4)cc(C)n3n2)cc1OC | 5.1% (inactive) |
| CC(C)NC(=O)Nc1cccc2c1O[C@H](CN(C)S(=O)(=O)c1cccs1)[C@@H](C)CN([C@H](C)CO)C2=O | -18% (inactive) |
| COc1cc2nc(Cl)nc(NCCO)c2cc1OC | -15.1% (inactive) |
| c1ccc(-c2ccc(OCCN3CCOCC3)cc2)cc1 | 5.72% (inactive) |
| O=C(OCC(=O)c1cccs1)C1=COCCO1 | -0.0949% (inactive) |
| CCC(=O)/C(=C(/O)c1ccccc1)c1nc2ccccc2[nH]1 | -8.67% (inactive) |
| O=C(COC(=O)c1ccc([N+](=O)[O-])o1)NC12CC3CC(CC(C3)C1)C2 | -15.4% (inactive) |

| SMILES | inhibition |
| --- | --- |
| CCCCC(=O)Nc1ccc(C(=O)Nc2cc(C(F)(F)F)ccc2Cl)cc1 | 5.17% (inactive) |
| CCn1c(C)c(C)c2cc(C(=O)N3CCN(c4cccc(C)c4C)CC3)ccc21 | 120% (active) |
| Cc1cccc(C(=O)OCC(=O)NC(C)C2CC3CCC2C3)c1O (stereo not drawn) | -4.77% (inactive) |
| NCCN1CCN2C(=O)CN(C(=O)c3ccccc3)CC12 (stereo not drawn) | -9.2% (inactive) |
| O=C(Nc1ccccc1Cl)/C(Cl)=C(\Cl)S(=O)c1ccccc1 (stereo not drawn) | 145% (active) |
| c1ccc(-c2cc(N3CCCCC3)c3ccccc3n2)cc1 | 38.6% (inactive) |
| C[C@H]1COC(=O)[C@H](CC(=O)OC(C)(C)C)C/C=C\C[C@@H](CC(=O)N[C@H](CO)Cc2ccccc2)C(=O)N1 | -29.3% (inactive) |
| COc1cccc2sc(NNC(=O)c3nc4ccccc4s3)nc12 | 103% (active) |
| CC1(C)CC[C@]2(C(=O)O)CC[C@]3(C)C(=CCC4[C@@]5(C)CC[C@H](O)C(C)(C)C5[C@H](O)C[C@]43C)[C@@H]2C1 (stereo partly drawn) | -4.41% (inactive) |
| COc1ccc2c(c1OC)C(=O)OC2Nc1nc(-c2ccccc2)cs1 (stereo not drawn) | 126% (active) |
| CC(=O)Nc1ccc(SC[C@H](Cc2ccccc2)N2CC[C@@H](C)CCC2=O)cc1 | 1.36% (inactive) |
| C=CC[C@@H](CC(=O)N[C@@H](CO)Cc1ccccc1)C(=O)N[C@H](COC(=O)[C@H](CC=C)CC(=O)OC(C)(C)C)Cc1ccccc1 | -16.7% (inactive) |
| O=C(Nc1ccn(Cc2ccccc2F)n1)c1ccc(COc2ccc(Cl)cc2Cl)o1 | 80.3% (active) |
| CCN(CC)c1ccc(/C=N/NC(=O)CNC(=O)c2cccnc2)cc1 | -7.16% (inactive) |
| Clc1cccc(CN2COc3c(cc(Cl)c4cccnc34)C2)c1 | 118% (active) |
| CCCN(CC1CC1)C(=O)COC(=O)c1ccc(C)cc1O | -16% (inactive) |
| O=C(CNC(=O)c1n[nH]c2ccccc12)Nc1cc(Cl)ccc1Cl | 5.44% (inactive) |
| O=C(Nc1cc(N2CCOCC2)ncn1)NC1(C(F)(F)F)Oc2ccc(Cl)cc2O1 (stereo not drawn) | 88.5% (active) |
